# Compounds with a hit are over-represented: about 5.9% of the library has one in this group of screens.
# ABHD5-PLIN5 inh: inhibitors of human ABHD5-perilipin-5 interaction; Q00G26+Q8WTS1; Split G. princeps luciferase complementation, luminescence, 4 h; inhibition, % at 4 µM; actives 0.78% (n = 360,000); AID 602281;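 active = inhibition above the mean inhibition across every tested compound plus 3 SD, cut at about 22% in these data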;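 note: 0% = DMSO only wells and the 100% control is not disclosed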
# PRMT1 inh: blocks human protein arginine methyltransferase 1. Q99873. actives 1.3% (n = 370,000). recombinant PRMT1, activity-based probe fluorescence polarization. inhibition, % at 2.79 µM;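 active = inhibition above about 21% made by adding two undisclosed values, limit read from the data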
# LANA-H2B inh: blocks KSHV LANA binding to histone H2A/H2B. Q9QR71. cell-free LANA-H2A/H2B peptide, fluorescence polarization. inhibition, % (concentration not given with the values). actives 0.6% (n = 320,000). AID 2629; in the data active = inhibition mostly above about 10%, no sharp cut-off; inactive = mostly below about 6.7%
# ALR H2O2 inh: inhibitors of human sulfhydryl oxidase ALR. P55789. inhibition, % (test concentration not listed). actives 3.8% (n = 290,000). AID 485317. purified ALR, DTT oxidation, H2O2 HRP-luminol luminescence;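 active = mean replicate inhibition above about 79%, with every replicate also reaching it, limit read from the data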
# Rtt109 HAT inh: C. albicans Rtt109 histone acetyltransferase inhibition; Q5AAJ8; purified Rtt109/Vps75, ThioGlo CoA-SH fluorescence, 4 h; actives 0.16% (n = 330,000); AID 540336; inhibition, % at 34.9 µM;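 active = inhibition of at least 50% in every replicate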
# rCAG RNA binder: molecules binding r(CAG) RNA repeats; r(CAG) RNA repeat, TO-PRO-1 dye displacement fluorescence; inhibition, % at 3 µM; actives 1.3% (n = 370,000);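 active = inhibition above the plate cutoff, the mean of all test compounds on that plate plus 3 SD, cut at about 35% in these data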;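 note: 0% = DMSO alone and 100% = 100 µM mitoxantrone as full dye displacement; higher means more dye released from RNA so lower well fluorescence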
# rCAG binder conf: r(CAG) RNA repeat binding, confirmation; inhibition, % at 3 µM; actives 70% (n = 4,300); AID 652065; TO-PRO-1 dye displacement fluorescence; shares compounds with rCAG RNA binder;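 active = inhibition above a per-plate cutoff, the mean inhibition of sample wells plus 3 SD, cut at about 35% in these data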;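 note: loss of TO-PRO-1 fluorescence as compound displaces dye from 1x1 AA loop RNA; 0% = DMSO only wells and 100% = 100 µM mitoxantrone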
# dCAG dye counter: counter-screen for rCAG RNA binders: DNA CAG dye complex inhibitors. shares compounds with rCAG RNA binder. AID 652068. d(CAG) DNA oligo TO-PRO-1 dye displacement, fluorescence. inhibition, % at 3 µM. actives 94% (n = 4,300);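 active = inhibition above its plate's cutoff, the mean test-well inhibition plus 3 SD, cut at about 4.8% in these data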;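 note: 0% = DNA dye mix with DMSO and 100% = 100 µM mitoxantrone; hits displace the dye from DNA and so lower well fluorescence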
# DNA CAG DR: disrupts DNA CAG TO-PRO-1 complex in dose response; AID 686960; actives 20% (n = 250); DNA CAG/GTC duplex TO-PRO-1 dye displacement fluorescence; shares compounds with rCAG RNA binder; IC50, µM; in the data active = IC50 below about 10 µM
# An asterisk follows results filed as active; i = inactive; · = no result given.
SMILES,ABHD5-PLIN5 inh,PRMT1 inh,LANA-H2B inh,ALR H2O2 inh,Rtt109 HAT inh,rCAG RNA binder,rCAG binder conf,dCAG dye counter,others
Cc1ccc(S(=O)(=O)N2[C@@H](c3ccc(Br)cc3)C(C(=O)O)=C[C@H]2C(C)(C)C)cc1,0.4,-1.5,i,9.2,6.4,46.9*,54.3*,15.7*,
Cc1ccc2c(c1)c(CC(=O)Nc1ccc(C)c(F)c1)c(C(=O)O)n2C,8.4,0.9,-16.7,6.7,-2.9,48.8*,44.4*,13.0*,
CN1CCN(c2nc(-c3cccs3)cc(C(F)(F)F)n2)CC1,2.8,-3.7,-2.2,-12.3,-4.3,-8.1,·,·,
CCOc1cc2c(c3c1C(c1ccccc1)N(S(=O)(=O)c1ccc(C)cc1)C3)C(=O)C=CC2=O (stereo not drawn),-16.1,6.0,·,·,·,59.9*,54.2*,25.3*,
Cc1c(C(=O)O)sc2ncnc(N3CCCCC3C)c12 (stereo not drawn),-3.7,0.6,0.1,1.0,-5.5,7.1,·,·,
N#Cc1c(-c2ccccc2)nc(N2CCN(Cc3ccccc3)CC2)[nH]c1=O,-9.2,-0.8,-1.7,2.5,-0.1,28.1,·,·,
O=C1c2cccc3cccc(c23)C(c2nc3ccccc3[nH]2)N1C1CC1 (stereo not drawn),-3.1,2.7,·,·,·,0.8,·,·,
COc1ccc([C@@H]2CC=C(C(=O)O)[C@H](c3ccc(Cl)cc3)N2S(=O)(=O)c2ccccc2C)cc1,0.9,-0.9,-2.9,7.3,3.1,47.2*,60.0*,24.7*,
COc1cccc([C@@H]2CC=C(C(=O)O)[C@H](c3ccccc3)N2S(=O)(=O)c2ccc(C)cc2)c1,5.1,0.3,2.3,2.5,-1.6,43.4*,36.9*,8.9*,
N#CCc1nc(C(c2ccccc2)c2ccccc2)no1,7.6,2.9,-1.3,66.8,-5.7,39.6*,16.7,8.0*,
Cc1ccc(C(Nc2ccccc2)c2ccc3ccc(C)nc3c2O)c(C)c1 (stereo not drawn),·,-0.3,·,·,·,11.1,·,·,
COc1ccc(Cl)cc1Nc1nc(-c2sc(NC(=O)CC(C)C)nc2C)cs1,-20.1,1.6,1.2,-14.7,-0.2,36.4*,21.0,13.5*,
COc1cccc(N2CC(C(=O)Nc3nnc(SCc4cccnc4)s3)CC2=O)c1 (stereo not drawn),1.4,2.3,-0.4,-44.0,-4.5,6.6,·,·,
C[C@@H](c1ccccc1)N1C[C@@H](COCc2ccccc2)Oc2cc(N3CCC[C@H]3CO)ccc2S1(=O)=O,10.4,-2.8,·,·,·,8.7,·,·,
CCc1ccc(NC(=O)C(CC)Sc2nc3ccsc3c(=O)n2CCC(=O)O)cc1 (stereo not drawn),0.1,4.2,1.5,0.7,2.6,37.9*,23.4,4.4*,
COc1ccccc1CNc1nc(NCc2ccccc2SC)c2sccc2n1,19.2,-3.0,·,·,·,3.6,·,·,
COc1cccc(-c2csc(NC(=O)Nc3ccccc3)n2)c1,6.0,10.1,2.3,·,12.6,54.2*,28.9,24.9*,
CCOC(=O)C1=C(O)/C(=C/c2ccc(OCC(=O)O)c(OC)c2)SC1=Nc1ccc(OCC)cc1,2.2,1.4,7.1,-3.9,6.7,38.2*,64.8*,21.1*,
Cc1noc(NS(=O)(=O)c2ccc(NC(=O)c3ccc(Cl)c(S(=O)(=O)N(C)c4ccccc4)c3)cc2)c1C,-12.1,1.0,·,·,5.8,90.9*,84.5*,55.5*,
CC1=C/C(=C(\c2cc(C)c(O)c(Br)c2)c2ccccc2S(=O)(=O)O)C=C(Br)C1=O,-0.8,-1.6,-6.4,·,-5.5,49.3*,33.2,9.3*,
COc1ccc(C(=NNc2ccccc2C(=O)O)c2ccc(OC)cc2)cc1,-4.8,0.8,3.5,31.6,-9.0,82.9*,66.5*,25.8*,
Cc1ccc(N=C2NC(=O)/C(=C\c3ccco3)S2)cc1,9.8,6.2,3.4,·,7.1,42.0*,33.7,15.4*,
NC(=O)c1cc2ccccc2oc1=NCc1ccccc1,17.1,0.2,0.6,1.6,-1.2,-1.1,·,·,
COc1nc(OC)nc(N2CCC(C(=O)N(C)Cc3ccccc3F)CC2)n1,·,-0.7,·,·,·,-1.9,·,·,
CCOC(=O)/C=C/c1cccc(C)c1O,-2.4,-3.5,·,·,·,2.1,·,·,
SMILES,ABHD5-PLIN5 inh,PRMT1 inh,LANA-H2B inh,ALR H2O2 inh,Rtt109 HAT inh,rCAG RNA binder,rCAG binder conf,dCAG dye counter,others
Cc1ccc(S(=O)(=O)Nn2c(O)c(C=C3N=c4ccccc4=N3)sc2=S)cc1,-17.6,24.5*,-1.5,0.0,-5.2,94.4*,88.0*,59.5*,
Cc1nc2nc(C)c(NS(=O)(=O)c3ccc(C4CCCCC4)cc3)c(=O)n2[nH]1,1.2,3.4,-1.3,·,15.1,38.1*,39.6*,9.5*,
Cc1cc(C)c2nc(SCC#N)cc(C)c2c1,-10.3,0.1,2.2,-11.4,1.3,2.3,·,·,
Cc1ccc(Sc2ccc(S(=O)(=O)Nc3ccc(C(=O)O)cc3)cc2)cc1C,6.8,4.4,-0.3,98.3*,2.8,48.5*,43.4*,12.5*,
O=C1Nc2ccccc2-n2nnnc2C1N1CCN(C(=O)c2ccco2)CC1 (stereo not drawn),4.0,4.7,·,·,·,5.6,·,·,
Nc1c(C(=O)O)sc2nc(-c3ccccc3)cc(-c3ccc(Cl)cc3)c12,11.4,-3.1,-0.5,6.9,24.8,75.5*,71.1*,37.1*,
c1ccc(CNc2c(C3CCNCC3)nc3scc(-c4ccccc4)n23)cc1,-5.0,4.6,·,·,·,7.0,·,·,
C[C@@H]1CN([C@H](C)CO)C(=O)CCCn2nncc2CO[C@H]1CN(C)C(=O)Nc1ccc2c(c1)OCCO2,·,-9.5,·,·,·,2.5,·,·,
Nc1c(C2CCCCC2)c(=O)on1C(=O)c1ccccc1,-18.9,-1.4,·,·,-4.7,0.6,·,·,
Cc1ccc(C)c(NC(=O)NNC(=O)c2cc3ccccc3cc2O)c1,-0.2,-0.5,-10.2,-0.6,-4.2,34.8*,27.7,9.0*,
CCc1c(C)c2ccc(OCC(=O)NCC3CCC(C(=O)O)CC3)cc2oc1=O (stereo not drawn),-2.4,4.3,-4.6,-31.5,1.0,0.9,·,·,
COC(=O)[C@]12C[C@H](CC(=O)N3CCN(C(=O)c4ccco4)CC3)C(=O)N(CCc3ccc(OC)c(OC)c3)C1=C[C@H](C1CCCC1)O[C@@H]2C,·,0.4,·,·,·,7.0,·,·,
Cc1ccc(-c2nn(-c3ccccc3)cc2C=C2SC(=S)N(CCS(=O)(=O)O)C2=O)cc1,9.3,10.2,·,·,·,86.7*,94.3*,77.5*,
CCOC(=O)[C@@H]1[C@H]2COc3cc(OC)ccc3[C@H]2N2C(=O)N(c3cccc(F)c3)C(=O)[C@]12C,-10.5,2.6,-0.5,3.5,2.0,-4.7,·,·,
Cc1snc(S(=O)(=O)/C(C#N)=N/Nc2ccc(C(F)(F)F)cc2)c1C#N,-8.3,-2.5,2.3,·,18.5,68.1*,77.6*,34.9*,
COc1ccc(/C=C/C(=O)Nc2cc(S(=O)(=O)N3CCOCC3)ccc2N2CCCC2)cc1OC,3.4,-0.3,-8.9,-14.1,25.8,-1.3,·,·,

# Bioassay records deposited in PubChem by several laboratories.
